Assay results reported in PubChem BioAssay AID488965 (Broad Institute, 2010).
Where “and” joins values, the source holds several entries; their conditions need not be identical. Equal values may be shown once. Among all 340,000 compounds or so, about 210 (0.062%) were called active. No stated cut-off is given here; in the data, active means inhibition above about 30% (passing the limit was not always enough); inconclusive means no clear call, values can overlap the other calls. Many of the other results were omitted from the sample, so actives are more common in it than they were.

Tested on: PvdQ acylase [Pseudomonas aeruginosa LESB58]
Assay: P. aeruginosa PvdQ acylase inhibitors, primary screen, biochemical, fluorescence, plate reader and imaging, single point (AID 488965);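 further: 0% = vehicle neutral wells and 100% = reference inhibitor wells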
Settings: purified PvdQ acylase, at 10 µM, stronger effect = higher value

inhibition, active:
Cc1cc(NC(=O)Nc2ccccc2[N+](=O)[O-])no1 62.7%, CCCCCC1CC(COc2ccccc2)OC1=O (centres undefined) 44.8%, Cn1cccc1C(C#N)c1ccccc1C#N (centres undefined) 56.5%

inhibition, inactive:
O=C(/C=C/c1ccccc1Cl)Nc1ccc(S(=O)(=O)Nc2ncccn2)cc1 -4.75%, CN(Cc1ccccc1F)C(=O)C(Cc1ccccc1)NC(=O)c1ccccc1 (centres undefined) -5.25%, COc1ccc(N2C(=O)CC(Sc3n[nH]c(-c4ccc(C)cc4)n3)C2=O)cc1 (centres undefined) -16%, CCOc1ccc(/C=C(/NC(=O)c2ccccc2)C(=O)NCCC(=O)O)cc1 3.82%, CC(C)(COC(=O)Nc1ccccc1)COC(=O)Nc1ccccc1 3.19%, CC(=O)c1nn(-c2ccc(C)cc2)cc1C(=O)c1cccc(Br)c1 -6.55%, Cc1ccccc1-n1nc(SCC(=O)O)sc1=S -9.08%, O=C(NCc1cccnc1)c1cnc2ccccc2n1 -7.28%, CC(C)(CSc1nncn1/N=C/c1ccco1)NS(=O)(=O)c1ccc(Cl)cc1 -10%, COc1ccc(N(CC(=O)NC2CCCCCCC2)S(=O)(=O)c2c(C)nn(C)c2C)cc1 -11.2%, Cc1cc(NC(=O)c2ccccc2C)no1 11.3%, COc1ccc(C(=O)NC2CCN(C(=O)Nc3ccc(F)cc3)CC2)cc1 -6.33%, Cc1ccc(N2CC(C(=O)Nc3cc(Cl)ccc3-n3cncn3)CC2=O)cc1 (centres undefined) -12.4%, COc1ccc(C(O)(C2CCCCC2)C(CN2CCCC2)c2ccccc2)cc1 (centres undefined) -13.6%, CCc1ccccc1S(=O)(=O)Cc1ccc(C(=O)NCCc2ccccc2)o1 -14.5%, C/C(Cc1ccccc1)=N\NC(=O)CNC(=O)c1cccc(Br)c1 2.03%, Cc1ccc(-c2csc(N3CCN(c4cc5c(cc4Cl)nc(-c4ccncc4)n5CCOCCO)CC3)n2)cc1 2.95%, Cc1c(C(=O)NC(=S)NCc2cccnc2)oc2ccccc12 -8.97%, c1cc(-n2cnnn2)ccc1NC1=NCCC1 -15.4%, COc1ccccc1C(=O)N(Cc1ccc(C)o1)C1CCS(=O)(=O)C1 (centres undefined) -16.8%, COc1ccc(S(=O)(=O)N(C)C[C@H]2Oc3ccc(NS(=O)(=O)c4cccs4)cc3CC(=O)N([C@H](C)CO)C[C@H]2C)cc1 3.49%, Cc1cc(C)c2c(NC(=O)C3CC3)nn(C)c2n1 3.4%, CC(Sc1nnc(Cc2ccc([N+](=O)[O-])cc2)o1)C(N)=O (centres undefined) 5.89%, Cc1ccc(N(C(=O)Cc2cccs2)C2C=CS(=O)(=O)C2)cc1Cl (centres undefined) -5.8%, C/C(=N\NC(=O)Cc1ccccc1[N+](=O)[O-])c1cccnc1 -8.6%, Cc1nn(CCOc2ccc(Br)cc2)c(C)c1[N+](=O)[O-] -14%, Cc1cccn2c(CN(C)C3CCCc4ccccc43)c(C(=O)N3CCOCC3)nc12 (centres undefined) -1.38%, CCCCN1CC(COc2ccccc2)Oc2cccc(F)c2S1(=O)=O (centres undefined) -16%, Cn1nccc1C(=O)N1CCCC(C(=O)c2ccc(Oc3ccccc3)cc2)C1 (centres undefined) -15.6%, CCSc1nc2sc3c(c2c(=O)n1-c1ccc(C)cc1)CCN(C)C3 -19.4%, O=S(=O)(O)c1cc2onnc2c2ccccc12 -19.4%, Cc1nnc(SCC(=O)N(C(C)C)C(C)C)nc1C -17%, Cc1cc(C)cc(NC(=O)N(C)Cc2ccccc2)c1 -16%, O=C(O)c1ccc(OCC2CCCO2)cc1 (centres undefined) -9.45%, O=C(O)CCC(=O)Nc1ccc(OCC2CCCO2)cc1 (centres undefined) -5.22%, CN(C)c1ccc(/C=C/C(=O)c2ccc(O)cc2)cc1[N+](=O)[O-] -3.3%, CN1CCN(S(=O)(=O)c2ccc(Nc3ccc(F)cc3)nc2)CC1 4.04%, NS(=O)(=O)c1ccc(CCNC(=O)CN2C(=O)c3ccccc3S2(=O)=O)cc1 0.254%, Cc1ccc(S(=O)(=O)N[C@@H](Cc2ccccc2)C(=O)N2CCC(C(=O)N[C@H](C(=O)O)C(C)O)CC2)cc1 (some centres undefined) -16.1%, CCCCNC(=O)C1(c2ccc(OC)cc2)CCOCC1 -4.05%, CCCCNC(=O)N1CCN(S(C)(=O)=O)CC1 -13.6%, CCOC(=O)C1CCN(C(=O)COc2cccc3ccccc23)CC1 -22%, Cn1cc(-c2ccccc2)cc(C#N)c1=O -0.186%, Cc1ccc(C(=O)Nc2nnc(C3=COCCO3)o2)cc1C -6.48%, CCOc1cc(C(=O)N(Cc2ccccc2)c2ccc(C)cc2)ccc1OCC(=O)N1CCOCC1 -12.7%, COc1ccc(Cn2cc(CN3CCS(=O)(=O)N(Cc4ccc(-c5cccc(Cl)c5)cc4)C(C)C3=O)nn2)cc1 (centres undefined) 6.04%, CCOc1ccc(/C(O)=C2/C(=O)C(=O)N(Cc3cccnc3)C2c2ccc(N(C)C)cc2)c(C)c1 (centres undefined) -1.75%, COc1cc(CNC2CCCCC2)c(Br)cc1OC1CCCC1 -10.3%, O=C(N/C(=C/c1ccc(Cl)cc1)C(=O)N1CCCCC1)c1ccco1 -10.7%, C=CCc1cccc2cc(C(=O)OCC)c(=O)oc12 13.8%, O=C(CSc1nnc(-c2cccnc2)n1CCc1ccccc1)NCc1ccccc1 -11.6%, CC(C)CC(COCc1ccc(Cl)cc1)N1CCN(C(=O)c2ccc(C(F)(F)F)cc2)CCC1=O (centres undefined) -5.2%, CCOc1ccc(-c2noc(CCC(=O)NC3CCCC3)n2)cc1OC 3.89%, O=C(NCCc1ccccc1)C1CC1 11.7%, Cc1cccc(N2CCN(C(=O)c3cccc(N4C(=O)C5C6C=CC(C6)C5C4=O)c3)CC2)c1C (centres undefined) -11.5%, COc1ccc(CCNC(=O)COc2cc(C)cc3oc(=O)c(C)c(C)c23)cc1OC -16.2%, COC(=O)C[n+]1cccc2ccccc21 -19.7%, CCC(C(=O)NC1CCCC1)N(C(=O)Cn1nnc(-c2ccc(C)o2)n1)c1ccc(OC)c(OC)c1 (centres undefined) -6.8%, Cc1ccc(C(=O)COC(=O)c2cccc(N3C(=O)c4c(C)nc5ccccc5c4C3=O)c2)cc1C -0.235% and -7.76%, CC(C)=NN1C(=O)c2ccccc2NC1(C)C -15.2%, CC1(C)Cc2cccc(OCC(=O)N3CCN(c4ccc([N+](=O)[O-])cc4)CC3)c2O1 3.43%
